Test results as given in ChEMBL document CHEMBL3988442, “University of Dundee, Small-Polar-MMV Screening Library” (2021).

Key:
[1] = biological target: T1, Aspartate--tRNA(Asp/Asn) ligase (Mycobacterium tuberculosis (strain ATCC 25618 / H37Rv)) (UniProt P9WFW3); assay: Assay for Asp RNA synthetase-1 from Mycobacterium tuberculosis; type: functional; design: scale not given: direction of the effect not stated beside the values; settings: 30 µM; also: in the data most compounds retested in dose-response had high values
T1 sequence (whole entry): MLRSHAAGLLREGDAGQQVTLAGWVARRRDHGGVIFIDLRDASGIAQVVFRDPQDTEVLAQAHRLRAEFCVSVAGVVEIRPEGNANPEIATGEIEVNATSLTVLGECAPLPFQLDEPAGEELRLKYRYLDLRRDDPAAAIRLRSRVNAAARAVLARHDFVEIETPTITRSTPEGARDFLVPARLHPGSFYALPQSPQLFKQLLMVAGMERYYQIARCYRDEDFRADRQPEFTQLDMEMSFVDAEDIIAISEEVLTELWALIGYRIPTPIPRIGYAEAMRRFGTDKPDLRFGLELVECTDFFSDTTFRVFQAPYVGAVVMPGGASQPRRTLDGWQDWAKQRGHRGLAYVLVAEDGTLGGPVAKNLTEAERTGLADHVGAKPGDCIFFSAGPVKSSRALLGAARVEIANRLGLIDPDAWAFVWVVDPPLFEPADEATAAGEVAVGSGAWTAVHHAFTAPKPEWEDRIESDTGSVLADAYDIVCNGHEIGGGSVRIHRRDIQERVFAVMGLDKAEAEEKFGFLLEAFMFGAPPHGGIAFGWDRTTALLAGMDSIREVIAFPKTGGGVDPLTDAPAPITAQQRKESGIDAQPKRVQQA

[2] = biological target: Shiga toxin 2 (Escherichia coli O157:H7) (UniProt P09385+P09386); assay: E. coli 0.157:H7 Shiga Toxin SOP - stx2 screening assay; type: functional; design: scale not given: direction of the effect not stated beside the values; settings: 30 µM

CCNc1cc2c(nn1)CCN(C(=O)c1ccc3cc[nH]c3c1)C2
Percent Effect [1]: 2.23% | Percent Effect [2]: -3.04%

Cc1ncc(-c2nc3cc(S(=O)(=O)N4CCCC4)ccc3n2C)cn1
Percent Effect [1]: 6.27% | Percent Effect [2]: 0.802%

CN1[C@H](Cn2cncn2)C[C@@H]2CN(Cc3cccc(C#N)c3)CC[C@@H]21
Percent Effect [1]: 0.0985% | Percent Effect [2]: -24.3%

CNc1cc(C)nc(C2CN(Cc3cc[nH]n3)CCO2)c1 (centres undefined)
Percent Effect [1]: -0.432% | Percent Effect [2]: 13.3%

Cc1nc(CO[C@@H]2CN(Cc3cnn(C)c3)[C@@H]3COC[C@@H]32)cs1
Percent Effect [1]: -6.31% | Percent Effect [2]: -3.46%

CC(O)CN1CCN(C(=O)c2ccc(N(C)C)nc2)CC1 (centres undefined)
Percent Effect [1]: 1.24% | Percent Effect [2]: -70%

COc1cccc(N2CCN(CCC(=O)NC3CCCC3)CC2)c1
Percent Effect [1]: 1.95% | Percent Effect [2]: -41.4%

CCn1c(CN(C)C)nnc1C1CCN(c2ccnc(C)c2)CC1
Percent Effect [1]: 4.18% | Percent Effect [2]: -16.1%

CNC(=O)[C@@H]1C[C@H]2CN(Cc3nccs3)C[C@H]2N1C
Percent Effect [1]: 1.25% | Percent Effect [2]: -17%

CC1CCN(Cc2cnc(S(=O)(=O)CC3CC3)n2CC2CCCO2)CC1 (centres undefined)
Percent Effect [1]: -2.12% | Percent Effect [2]: -24.8%

Cc1nn(C)cc1C(=O)Nc1cccc(CN2CCC(CO)CC2)c1
Percent Effect [1]: 3.06% | Percent Effect [2]: -101%

Cc1nc(C2CCCN2CC(=O)NCCc2ccsc2)no1 (centres undefined)
Percent Effect [1]: 1.22% | Percent Effect [2]: -9.77%

Cc1nn(C)c(N2CCOCC2)c1CNCc1ccc(Cl)s1
Percent Effect [1]: 5.1% | Percent Effect [2]: 27.1%

CC1CCN(Cn2nc(-c3ccc(F)cc3)oc2=O)CC1
Percent Effect [1]: -0.789% | Percent Effect [2]: -14.8%

Cc1ccc(C2CSCCN2C(=O)c2ccsc2)o1 (centres undefined)
Percent Effect [1]: 3.37% | Percent Effect [2]: 16.4%

CC(C)c1ncncc1C(=O)N1CCN(Cc2cscn2)CC1
Percent Effect [1]: -2.56% | Percent Effect [2]: -22.9%

CCc1nc(C(=O)N2CCCC2)nn1-c1ccccc1Cl
Percent Effect [1]: -1.24% | Percent Effect [2]: 6.73%

Cc1cc(CNc2ccc(C(=O)N3CCCC(C)C3)cc2C)no1 (centres undefined)
Percent Effect [1]: -2.25% | Percent Effect [2]: 11.6%

CN(C)C(=O)N1CCOCC2(CCN(c3ccccn3)C2)C1 (centres undefined)
Percent Effect [1]: 1.11% | Percent Effect [2]: -15.4%

O=C(NC1CCS(=O)(=O)C1)N1CCN(c2cnccn2)CC1 (centres undefined)
Percent Effect [1]: -1.72% | Percent Effect [2]: -8.56%

Cn1cc(CN2CCOC3(CCCN(C(=O)c4ccco4)C3)C2)cn1 (centres undefined)
Percent Effect [1]: -0.297% | Percent Effect [2]: -4.96%

CC(C)c1ccc(O)c(C(=O)N2CCN(Cc3cscn3)CC2)c1
Percent Effect [1]: -0.175% | Percent Effect [2]: -7.95%

CC(C)N1CCCC2(CCN(C(=O)CCCn3ccnc3)C2)C1=O (centres undefined)
Percent Effect [1]: -5.64% | Percent Effect [2]: 15.9%

Cc1cnn(CC2CN(CC(=O)N(C)c3nccs3)CCO2)c1 (centres undefined)
Percent Effect [1]: -6.72% | Percent Effect [2]: 11%

CC(C)Cc1cc(C(=O)N2CCCC(n3cncn3)C2)[nH]n1 (centres undefined)
Percent Effect [1]: -3.97% | Percent Effect [2]: 2.44%

Cc1cnc2n1CCN(C)C21CCN(C(=O)CC(C)C)CC1
Percent Effect [1]: -4.25% | Percent Effect [2]: -6.62%

CC(C)NC(=O)N1CC[C@@H]2CN(Cc3ccccc3)S(=O)(=O)[C@@H]2CC1
Percent Effect [1]: -3.29% | Percent Effect [2]: -5.27%

CN(Cc1nnc(-c2ccco2)o1)C1CCCN(c2cccnn2)C1 (centres undefined)
Percent Effect [1]: 0.611% | Percent Effect [2]: -78.7%

CCc1nc2n(n1)CC(NCc1ncc(-c3ccccc3)o1)CC2 (centres undefined)
Percent Effect [1]: 0.562% | Percent Effect [2]: 9.14%

Cc1cccc(C(=O)NC2CCN(c3cnn(C)c3)C2=O)n1 (centres undefined)
Percent Effect [1]: 2.04% | Percent Effect [2]: -29.9%

COc1cc(CNC(=O)Nc2cc(C(F)(F)F)c[nH]c2=O)ccn1
Percent Effect [1]: -3.59% | Percent Effect [2]: 25.7%

Cc1nc(CN2CCCN(C(=O)C(C)OCC3CC3)CC2)cs1 (centres undefined)
Percent Effect [1]: -3.97% | Percent Effect [2]: -12.8%

CC(=O)N1CCN(C(=O)c2cc(-n3cnnn3)ccc2Cl)CC1
Percent Effect [1]: -1.41% | Percent Effect [2]: -21.8%

Cc1nc(CN(Cc2cccs2)C2CCS(=O)(=O)C2)oc1C (centres undefined)
Percent Effect [1]: -1.77% | Percent Effect [2]: 34.6%

Cc1ncsc1C(=O)NC1CCN(Cc2cccnc2)CC1
Percent Effect [1]: -7.07% | Percent Effect [2]: -58.8%

Cc1nc(C)n(CC2CCCN(c3ncnc4[nH]ccc34)C2)n1 (centres undefined)
Percent Effect [1]: -1.82% | Percent Effect [2]: 2.99%

CCc1nc(CN2CCCC(NCc3ccc(C(N)=O)cc3)C2)no1 (centres undefined)
Percent Effect [1]: -2.68% | Percent Effect [2]: -8.49%
